Screening data deposited in PubChem BioAssay by several laboratories.
A selection: hits, their analogues and other compounds. The true share with any hit is near 4.5%.
Rce1 inhib = yeast Ras-converting enzyme inhibition; yeast membranes, quenched prenylated peptide cleavage fluorescence; calls only; AID 2563; Q03530; 0.27% of 290,000 active;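 active = fall in fluorescence gain of 50% or more versus controls, with final raw signal at or below 3038400; inconclusive = same 50% fall but final raw signal above 3038400; inactive = fall in fluorescence gain under 50%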;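 also: plate controls were neutral control wells for no effect and wells lacking membranes for full effect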
Efflux pump inh = blocks antifungal efflux pumps in multiplex yeast assay; S. cerevisiae Candida pump triplex, Nile Red efflux; inhibition, % at 10 µM; 0.44% of 330,000 active; AID 485275;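 active = plate passing quality check with inhibition over a set limit, or well fluorescence over plate mean plus 4 SD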;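 also: Nile Red retained in pooled yeast measured as flow cytometry median fluorescence; 0% = buffer negative control and 100% = Enniatin B positive control; higher means more Nile Red kept so more efflux inhibition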
ALR H2O2 inh = blocks human ALR sulfhydryl oxidase activity; P55789; purified ALR, DTT oxidation, H2O2 HRP-luminol luminescence; inhibition, % (concentration not given with the values); 3.8% of 290,000 active; AID 485317;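 active = mean replicate inhibition above about 79%, with every replicate also reaching it, limit read from the data; inconclusive = only one of the two criteria met; inactive = mean below limit and not every replicate reaching it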
Target sequence (P55789 whole entry, looked up): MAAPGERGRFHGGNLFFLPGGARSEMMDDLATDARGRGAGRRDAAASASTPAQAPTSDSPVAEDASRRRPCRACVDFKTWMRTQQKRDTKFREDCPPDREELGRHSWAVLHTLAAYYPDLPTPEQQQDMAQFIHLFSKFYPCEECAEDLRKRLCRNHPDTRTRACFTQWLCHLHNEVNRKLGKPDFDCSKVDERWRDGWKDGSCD
HDAC3 inh = blocks human histone deacetylase 3. O15379. recombinant HDAC3, fluorogenic peptide/trypsin coupled, fluorescence. inhibition, % at 8.3 µM. 0.15% of 320,000 active; in the data active = inhibition above about 26%, passing the limit was not always enough; inconclusive = no clear call, values can overlap the other calls
Rtt109 HAT inh = C. albicans Rtt109 histone acetyltransferase inhibition; Q5AAJ8; purified Rtt109/Vps75, ThioGlo CoA-SH fluorescence, 4 h; inhibition, % at 34.9 µM; 0.16% of 330,000 active;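 active = inhibition of at least 50% in every replicate; inconclusive = best replicate reaches 50% inhibition but some replicates fall short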
Target sequence (Q5AAJ8 whole entry, looked up): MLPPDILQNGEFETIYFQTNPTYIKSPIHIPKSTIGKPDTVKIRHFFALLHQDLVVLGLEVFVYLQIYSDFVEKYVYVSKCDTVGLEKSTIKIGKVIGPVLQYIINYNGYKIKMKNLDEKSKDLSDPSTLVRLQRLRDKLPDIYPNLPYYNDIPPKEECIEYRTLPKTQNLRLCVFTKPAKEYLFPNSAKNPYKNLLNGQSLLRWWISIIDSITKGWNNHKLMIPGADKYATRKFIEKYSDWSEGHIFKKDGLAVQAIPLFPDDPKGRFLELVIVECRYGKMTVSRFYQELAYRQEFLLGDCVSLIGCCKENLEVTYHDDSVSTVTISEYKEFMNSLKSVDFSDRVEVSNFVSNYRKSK
GRK2 aptamer HTS = inhibitors of human GRK2 displacing RNA aptamer; P25098; bead flow cytometry, FAM-aptamer displacement from GRK2; inhibition of aptamer binding, % at 10 µM; 0.59% of 330,000 active;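 active = inhibition of aptamer binding above 40%, roughly 3 SD of noise, on plates passing a quality check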;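 also: median bead fluorescence of bound FAM aptamer so fluorescent compounds give negative values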
Active calls of the source: *.

Results for Cc1ccc(C(=O)Sc2cccccc2=O)cc1 ?
Rce1 inhib: inactive; Efflux pump inh: 0; ALR H2O2 inh: 99*; HDAC3 inh: 19; Rtt109 HAT inh: -6; GRK2 aptamer HTS: 1

How did Cc1cc(Nc2ccc(Cl)cc2)n(-c2ccccc2)n1 do in these assays?
Rce1 inhib: inactive; Efflux pump inh: 0; ALR H2O2 inh: 98*; HDAC3 inh: -4; Rtt109 HAT inh: -2; GRK2 aptamer HTS: 0

What do the screens show for `CCCCN1C[C@H](COC(=O)CCC)Oc2cccc(F)c2S1(=O)=O`?
Rtt109 HAT inh: -2

Results for O=C(NCc1ccco1)c1ccc(COc2cccc3ccccc23)cc1 ?
Rce1 inhib: inactive; Efflux pump inh: 0; Rtt109 HAT inh: -16; GRK2 aptamer HTS: 1

How did O=c1nc2n(c3ccc([N+](=O)[O-])cc13)CCCCC2 do in these assays?
Rce1 inhib: inactive; Efflux pump inh: 0; ALR H2O2 inh: -26; HDAC3 inh: 1; Rtt109 HAT inh: 3; GRK2 aptamer HTS: 5

Results for Cc1ccn2c(=O)nc(SCC(=O)c3ccc(Cl)cc3)nc2c1 ?
Rce1 inhib: inactive; Efflux pump inh: 0; ALR H2O2 inh: 93*; HDAC3 inh: 6; Rtt109 HAT inh: -1; GRK2 aptamer HTS: 0

How did O=C(Cn1ccc2ccccc2c1=O)NCC(=O)N1CCCCC1 do in these assays?
Rce1 inhib: inactive; Efflux pump inh: 0; ALR H2O2 inh: -44; HDAC3 inh: -4; Rtt109 HAT inh: 10; GRK2 aptamer HTS: 0

What do the screens show for `Cc1cc(Br)ccc1NCc1ccccn1`?
Rce1 inhib: inactive; Efflux pump inh: 0; ALR H2O2 inh: 98*; HDAC3 inh: 2; Rtt109 HAT inh: 20; GRK2 aptamer HTS: 3

How did O=C(Sc1nnc(-c2ccccc2)o1)N1c2ccccc2Sc2ccccc21 do in these assays?
Rce1 inhib: inactive; Efflux pump inh: 0; ALR H2O2 inh: 93*; HDAC3 inh: -1; Rtt109 HAT inh: -2; GRK2 aptamer HTS: 5

How did CCOC(=O)CC1(NC(=O)C2CCC(=O)N(Cc3ccccc3F)C2)CCCCC1 (stereo not drawn) do in these assays?
Rce1 inhib: inactive; Efflux pump inh: 0; ALR H2O2 inh: -2; HDAC3 inh: -5; Rtt109 HAT inh: 3; GRK2 aptamer HTS: 2

How did Cc1nc(-c2cccc(N)c2)cs1 do in these assays?
Rce1 inhib: inactive; Efflux pump inh: 0; ALR H2O2 inh: 99*; HDAC3 inh: -9; Rtt109 HAT inh: 8; GRK2 aptamer HTS: 1

How did O=C(/C=C/c1cn(-c2ccccc2)nc1-c1cccs1)NCCN1CCOCC1 do in these assays?
Rce1 inhib: active; Efflux pump inh: 0; ALR H2O2 inh: -10; Rtt109 HAT inh: 10; GRK2 aptamer HTS: 0

How did Cn1c(CSCc2ccc(F)cc2)nnc1SCC(=O)Nc1cccc(C(=O)O)c1 do in these assays?
Rce1 inhib: inactive; Efflux pump inh: 0; ALR H2O2 inh: 4; Rtt109 HAT inh: 6; GRK2 aptamer HTS: 0

How did COc1ccccc1NCCC(=O)OCC(=O)Nc1ccccc1F do in these assays?
Efflux pump inh: 0; ALR H2O2 inh: 99*; HDAC3 inh: -7; Rtt109 HAT inh: -7; GRK2 aptamer HTS: 0

Results for c1ccc(-c2nc(-c3ccco3)n3ccccc23)cc1 ?
Rce1 inhib: inactive; Efflux pump inh: 0; ALR H2O2 inh: 94*; HDAC3 inh: -9; Rtt109 HAT inh: -3; GRK2 aptamer HTS: 3

Results for COc1ccc(-c2csc(Cc3nnc4n3CCCCC4)n2)cc1OC ?
Rce1 inhib: inactive; Efflux pump inh: 0; ALR H2O2 inh: 98*; HDAC3 inh: 2; Rtt109 HAT inh: -8; GRK2 aptamer HTS: 0

What do the screens show for `COc1ccc(-c2noc(CNC(=O)CCCN3C(=O)[C@H]4CC=CC[C@H]4C3=O)n2)cc1`?
Rce1 inhib: inactive; Efflux pump inh: 0; ALR H2O2 inh: 1; HDAC3 inh: -3; Rtt109 HAT inh: 1; GRK2 aptamer HTS: 0

What do the screens show for `COc1ccc(CCNC(=O)C2CC(O)CN2S(=O)(=O)c2ccc(Cl)cc2)cc1OC` (stereo not drawn)?
Efflux pump inh: 0; ALR H2O2 inh: -1; HDAC3 inh: -2; Rtt109 HAT inh: inconclusive; GRK2 aptamer HTS: 1

What do the screens show for `O=C(NC(=S)NNC(=O)c1cccs1)c1ccc(Br)o1`?
Rce1 inhib: inactive; Efflux pump inh: 0; ALR H2O2 inh: 99*; HDAC3 inh: 6; Rtt109 HAT inh: 1; GRK2 aptamer HTS: 1

How did CCOC(=O)C1CCN(Cc2c(O)ccc3ccccc23)CC1 do in these assays?
Rce1 inhib: inactive; Efflux pump inh: 0; ALR H2O2 inh: 38; HDAC3 inh: 1; Rtt109 HAT inh: 0; GRK2 aptamer HTS: 0

Results for Cc1cc(C(=O)N2CCCC(N3CCN(c4cccc(Cl)c4)CC3)C2)no1 (stereo not drawn) ?
Efflux pump inh: 0; ALR H2O2 inh: 80*; HDAC3 inh: 1; Rtt109 HAT inh: 1; GRK2 aptamer HTS: 0

Results for CC(=O)c1cccc(OC(=O)c2cc(S(=O)(=O)N3CCOCC3)ccc2N2CCCC2)c1 ?
Efflux pump inh: 0; ALR H2O2 inh: -6; HDAC3 inh: 0; Rtt109 HAT inh: 1; GRK2 aptamer HTS: 0

Results for Cc1cccc(C(=O)O/N=C(\N)c2cccc([N+](=O)[O-])c2)c1 ?
Rce1 inhib: inactive; Efflux pump inh: 0; ALR H2O2 inh: -31; HDAC3 inh: -11; Rtt109 HAT inh: -11; GRK2 aptamer HTS: 0

How did O=C(O)CN1C(=O)/C(=C/c2cccc(Cl)c2)Oc2ccccc21 do in these assays?
Rce1 inhib: inactive; Efflux pump inh: 0; ALR H2O2 inh: 81*; HDAC3 inh: -26; Rtt109 HAT inh: -1; GRK2 aptamer HTS: 4

Results for CCCCn1c(NCc2ccncc2)nc2ccccc21 ?
Rce1 inhib: inactive; Efflux pump inh: 0; ALR H2O2 inh: 23; HDAC3 inh: 2; Rtt109 HAT inh: -6; GRK2 aptamer HTS: 0

Results for CCCCCCCCCCCCCCC(O)C[N+](C)(CCO)CCO (stereo not drawn) ?
Rtt109 HAT inh: -1

How did COc1cc(C)c(C(=O)Oc2cc(C)c(C(=O)O)c(O)c2C)c(O)c1C do in these assays?
Rce1 inhib: inactive; Efflux pump inh: 0; ALR H2O2 inh: 97*; HDAC3 inh: 3; Rtt109 HAT inh: 18; GRK2 aptamer HTS: 3
